The list is not random: actives were taken first. Their share in the collection is about 5.6%.
CtBP-E1A blk – qHTS Assay for Inhibitors of the CtBP/E1A Interaction; CtBP / adenovirus E1A interaction (AlphaScreen); AlphaScreen GST-E1A/His-CtBP binding, 1536-well; stronger effect = lower value; activity change, % (test concentration not listed); 340,000 tested, 0.49% active; AID 651724, 2012; in the data active = activity change below about -65%; inconclusive = mostly about -30% to -63%
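Steps: dispense buffer (Tris pH 8.0, NaCl 300 mM, TCEP 1 mM, BSA, Tween 20); add 5X protein mix (GST-E1A, His-CtBP, 125 nM each); pin 23 nL compound; 2 h at 37 °C, dark; add 5X beads (50 ug/mL); 1 h; read.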
RORgamma inh – qHTS for inhibitors of ROR gamma transcriptional activity; Nuclear receptor ROR-gamma (Mus musculus), P51450; 310,000 tested, 5.4% active; Potency, µM (top dose mostly 53.6 µM), without a hit: top-dose activity change, negative = inhibition, actives largely listed as inhibitors; Drosophila S2 Gal4-RORgamma UAS-luciferase reporter, 20 h; AID 2551, 2010; also: potency is read from the fitted curve at half-maximal effect; nearly all actives have a fitted effect of over 60% in size
Target sequence (P51450 whole entry, looked up, the tested form may be a part): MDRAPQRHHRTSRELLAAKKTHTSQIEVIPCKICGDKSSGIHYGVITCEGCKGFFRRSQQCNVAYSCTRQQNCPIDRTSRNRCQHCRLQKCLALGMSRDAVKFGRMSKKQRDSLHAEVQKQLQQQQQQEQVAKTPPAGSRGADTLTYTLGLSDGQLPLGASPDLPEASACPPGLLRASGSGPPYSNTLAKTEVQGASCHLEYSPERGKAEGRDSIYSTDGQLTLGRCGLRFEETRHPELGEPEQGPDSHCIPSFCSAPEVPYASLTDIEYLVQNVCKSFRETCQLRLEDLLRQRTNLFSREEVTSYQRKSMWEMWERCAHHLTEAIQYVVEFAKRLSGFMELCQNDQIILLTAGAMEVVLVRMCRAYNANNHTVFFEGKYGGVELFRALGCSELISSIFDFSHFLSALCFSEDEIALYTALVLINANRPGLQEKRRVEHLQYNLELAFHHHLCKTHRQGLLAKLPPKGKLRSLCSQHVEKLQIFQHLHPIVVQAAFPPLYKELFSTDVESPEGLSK
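Luminescence from a UAS-regulated Photinus luciferase reporter in stably transfected Drosophila Schneider cells is measured; decreased signal marks ROR gamma inhibition. Fusion expression is induced by 700 uM copper sulfate for 20 hr.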
PKM2 activator – qHTS Assay for Activators of Human Muscle isoform 2 Pyruvate Kinase; Pyruvate kinase PKM (Homo sapiens), P14618; purified PKM2, Kinase-Glo ATP luminescence, activation; response scale: 0% is enzyme alone, no compound; Potency, µM (series often up to 57.5 µM), for the others: top-dose activation, usual class: activators; 260,000 tested, 0.34% active; also: potency is read from the fitted curve at half-maximal effect; nearly all actives have a fitted effect of over 55% in size
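hPK-M2, >95% pure; 0.1 mM ADP / 0.5 mM PEP final; imidazole pH7.2 buffer w/ 7 mM MgCl2, 50 mM KCl; 1 h RT; Kinase-Glo lum. Intermediate enzyme activity for dual inhibitor/activator qHTS.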
Gal4-VP16 FLuc – VP16 counterscreen qHTS for inhibitors of ROR gamma transcriptional activity; Drosophila S2 Gal4-VP16 UAS-luciferase, luminescence, 20 h; Potency, µM (doses to about 53.6 µM), for inactives: at the top dose activity, negative = inhibition, most hits filed as inhibitors; 310,000 tested, 3.5% active;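 also: Gal4-VP16 expression switched on by copper sulfate through the metallothionein promoter; potency is read from the fitted curve at half-maximal effect; nearly all actives have a fitted effect of over 50% in size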
Six1-Eya2 inh – qHTS Assay for Inhibitors of the Six1/Eya2 Interaction | Homeobox protein SIX1 (Homo sapiens) + Protein phosphatase EYA2 (Homo sapiens), … | AlphaScreen GST-Six1/His-Eya2 binding, biochemical; stronger effect = lower value | activity change, % (concentration not given with the values) | 360,000 tested, 0.56% active | AID 651725, 2012; in the data active = activity change below about -65%; inconclusive = mostly about -30% to -63%
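AlphaScreen luminescence read after one hour at 37 °C in darkness. Pin-transferred compounds met GST-Six1 and His-Eya2 protein (5X stock 250 nM/500 nM) plus glutathione donor and Ni-chelate acceptor beads (5X, 50 ug/mL).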
* hit, by the source's call. Unless noted, calls follow the shape of the dose curve; as a rule, active = well fitted curve in the direction sought with a large enough effect; inconclusive = small, poorly fitted or top-dose-only effect, or another doubt; inactive = no such curve, though single readings can be large; an effect the other way counts as inactive or inconclusive. % is scaled to controls: 0 for no effect and ±100 for the full control effect.

`O=[N+]([O-])c1ccc(N2CCN(C(=S)Nc3ccccc3)CC2)cc1` gave CtBP-E1A blk -1, RORgamma inh -4%, PKM2 activator -9%, Gal4-VP16 FLuc -3% and Six1-Eya2 inh 2.
For CC(C)(C)C(=O)Nc1sc2c(c1-c1nc3ccccc3[nH]1)CCCC2 the results were CtBP-E1A blk 8, RORgamma inh 0.79µM*, PKM2 activator 0%, Gal4-VP16 FLuc inconclusive and Six1-Eya2 inh 1.
For S=c1[nH]nc(-c2ccco2)n1/N=C/c1ccc(Cl)c(Cl)c1 the results were CtBP-E1A blk -4, RORgamma inh 5.6µM*, PKM2 activator -13%, Gal4-VP16 FLuc 5.6µM* and Six1-Eya2 inh -15.
Screening O=C(NCc1ccccc1F)c1ccc2c(c1)OCO2 returned CtBP-E1A blk 1, RORgamma inh 36%, PKM2 activator -1%, Gal4-VP16 FLuc 5% and Six1-Eya2 inh 5.
For CN(C)CC(=O)Nc1nc(-c2ccccc2)cs1 the results were CtBP-E1A blk -5, RORgamma inh 11µM*, PKM2 activator 1%, Gal4-VP16 FLuc inconclusive and Six1-Eya2 inh -10.
OCC[C@@H]1C[C@H](O)[C@@H](O)[C@@]2(Cc3ccccc3O2)O1 was read as CtBP-E1A blk 10, RORgamma inh 25%, PKM2 activator 1%, Gal4-VP16 FLuc -2% and Six1-Eya2 inh 12.
CC(=O)c1cccc(NC(=O)c2cnn(-c3ccccc3)c2C)c1 was read as CtBP-E1A blk 10, RORgamma inh 3.5µM*, PKM2 activator -3%, Gal4-VP16 FLuc 2.2µM* and Six1-Eya2 inh -5.
Cn1cc(C=C2C(=O)Nc3cccnc32)c2ccccc21 was read as RORgamma inh 4% and Gal4-VP16 FLuc 3%.
For C=CCn1c(N)cc(=O)nc1SCC(=O)NC(C)c1ccccc1 (stereo unspecified) the results were CtBP-E1A blk 2, RORgamma inh 2%, PKM2 activator 7%, Gal4-VP16 FLuc 18µM* and Six1-Eya2 inh 1.
COc1ccc(/C=N/NC(=O)CCn2cnc3ccccc32)cc1 was read as CtBP-E1A blk 1, RORgamma inh 13µM*, PKM2 activator 5%, Gal4-VP16 FLuc inconclusive and Six1-Eya2 inh -2.
For O=c1[nH]c2c(c(=O)[nH]1)OCN(Cc1ccccc1)C2 the results were CtBP-E1A blk -18 and Six1-Eya2 inh 0.
For CC1CCc2nc(NC(=O)Cc3cccs3)sc2C1 (stereo unspecified) the results were CtBP-E1A blk -3, RORgamma inh inconclusive, PKM2 activator 3%, Gal4-VP16 FLuc inconclusive and Six1-Eya2 inh -10.
For O=C(CS(=O)(=O)c1ccc(F)cc1)Nc1nnc(-c2ccccc2Cl)o1 the results were CtBP-E1A blk 5 and Six1-Eya2 inh -8.
For CC(C)(C)c1ccc(-n2ncc3c2CCCC3NC(=O)c2ccncc2)cc1 (stereo unspecified) the results were CtBP-E1A blk 4 and Six1-Eya2 inh 0.
Screening Cc1ccc(C(C)C)cc1NC(=O)Nc1ccc([N+](=O)[O-])cc1 returned RORgamma inh 35µM*, PKM2 activator 0%, Gal4-VP16 FLuc 13µM* and Six1-Eya2 inh -17.
`Cc1cccc(N2C(=O)CC(Sc3nc(C)cc(C)n3)C2=O)c1` (stereo unspecified) gave CtBP-E1A blk 4, RORgamma inh -2%, PKM2 activator -4%, Gal4-VP16 FLuc 3% and Six1-Eya2 inh 0.
C[C@]12c3[nH]c4ccc(Cl)cc4c3CCN1C(=O)[C@@H](CC(=O)NCCc1ccccn1)C[C@@H]2C(=O)N1CCCCC1 was read as CtBP-E1A blk 0 and Six1-Eya2 inh -5.

Screening data from PubChem.
